The results in this text go back to PubChem BioAssay (NCI).

Compounds without any hit were thinned out: in the full panel of roughly 79,000, 15% have a hit. A number with no mark means an inactive call. Activity calls are given as the source filed them. Rule as the data show it: active = growth inhibition above about 70%; inactive = the rest.

The nature of assay [1]: NCI Yeast Anticancer Drug Screen. Data for the rad50 strain (AID 155).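 Also: 0% = growth of vehicle-only cultures of the same strain.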 The conditions noted are these: S. cerevisiae rad50 strain growth inhibition, active compounds read high. In a few lines: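 DNA repair mutant yeast, compound exposure, growth read-out; inhibition is taken relative to vehicle.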
Assay [2] in a line: NCI Yeast Anticancer Drug Screen. Data for the mec2-1 strain (AID 157). The conditions noted are these: S. cerevisiae mec2-1 strain, active compounds read high. In outline: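 Using mec2-1 yeast: add compound, measure growth, express inhibition versus vehicle-treated cultures.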
The nature of assay [3]: NCI Yeast Anticancer Drug Screen. Data for the sgs1 mgt1 strain (AID 161).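 Also: 0% = growth of cultures given vehicle only.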 The conditions noted are these: S. cerevisiae sgs1 mgt1 strain, active compounds read high. In a few lines:
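Percent growth inhibition was derived by comparing compound-exposed mutant yeast with vehicle-exposed cultures. The strain carries alterations in DNA damage repair.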

The nature of assay [4]: NCI Yeast Anticancer Drug Screen. Data for the cln2 rad14 strain (AID 165).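 Also: 0% = growth equal to vehicle treated cultures.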 The note with it: S. cerevisiae cln2 rad14 strain, active compounds read high. In a few lines:
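Yeast strain cln2 rad14, bearing defects in cell cycle control and DNA repair, serves as the test system; values reflect growth inhibition compared with vehicle.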

Assay [5] can be described thus: NCI Yeast Anticancer Drug Screen. Data for the bub3 strain (AID 167). The conditions noted are these: S. cerevisiae bub3 mutant strain, active compounds read high. In a few lines: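 In this screen, a yeast mutant lacking normal mitotic checkpoint function is challenged with compound. Relative growth versus vehicle gives the inhibition value.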
The nature of assay [6]: NCI Yeast Anticancer Drug Screen. Data for the mlh1 rad18 strain (AID 175). The note with it: S. cerevisiae mlh1 rad18 strain growth inhibition, active compounds read high. In outline:
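Steps: expose repair-defective yeast to compound; measure growth; express inhibition against vehicle-treated controls.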

[7] abbreviates: at 5.0 µM (retest, dose inferred, filed as 0.5).
The mark [8] stands for this setting: at 50.0 µM (retest, dose inferred, filed as 5.0).

For `Cc1ccnc(NCCN(C)C)c1`, the growth inhibition is 2% in assay [1] (setting [7]); -1% in assay [1] (setting [8]); 98.5% (active) in assay [1] (at 50.0 µM); 1% in assay [2] (setting [7]); 4% in assay [2] (setting [8]); 98.2% (active) in assay [2] (at 50.0 µM). The growth inhibition is 3% in assay [3] (setting [7]); 1% in assay [3] (setting [8]); 97.5% (active) in assay [3] (at 50.0 µM); -6% in assay [4] (setting [7]); 1% in assay [4] (setting [8]); 98.3% (active) in assay [4] (at 50.0 µM). Besides, the growth inhibition was -1% in assay [5] (setting [7]); -2% in assay [5] (setting [8]); 99.3% (active) in assay [5] (at 50.0 µM); -1% in assay [6] (setting [7]); -1% in assay [6] (setting [8]); 98.7% (active) in assay [6] (at 50.0 µM).
As for `OCCC(CCN1CCOCC1)(c1ccccc1)C1(O)CCCC1` (configuration not stated), the growth inhibition is 3% in assay [1] (setting [7]); 3% in assay [1] (setting [8]); -2.95% in assay [1] (at 50.0 µM); 5% in assay [2] (setting [7]); 2% in assay [2] (setting [8]); 45.3% in assay [2] (at 50.0 µM). Further, the growth inhibition in assay [3] (setting [7]) was 8%; in assay [3] (setting [8]) it was 3%; in assay [3] (at 50.0 µM), 74.4% (active); in assay [4] (setting [7]), 2%; in assay [4] (setting [8]), 2%; in assay [4] (at 50.0 µM), 71.2% (active). In addition, the growth inhibition in assay [5] (setting [7]) is -3%; in assay [5] (setting [8]) it was -4%; in assay [5] (at 50.0 µM), 61.4%; in assay [6] (setting [7]), -2%; in assay [6] (setting [8]) it was -2%; in assay [6] (at 50.0 µM), 73.8% (active).
As to `CCCCC(CC)CCC(C)OC(=O)C(O)c1ccccc1` (configuration not stated), the growth inhibition in assay [1] (setting [7]) is -1%; in assay [1] (setting [8]), 86% (active); in assay [1] (at 50.0 µM), 61.8%; in assay [2] (setting [7]), -6%; in assay [2] (setting [8]), 87% (active); in assay [2] (at 50.0 µM) it was 86.7% (active). The growth inhibition is -4% in assay [3] (setting [7]); 85% (active) in assay [3] (setting [8]); 83% (active) in assay [3] (at 50.0 µM); 1% in assay [4] (setting [7]); 82% (active) in assay [4] (setting [8]); 32.5% in assay [4] (at 50.0 µM). For the same molecule, the growth inhibition in assay [5] (setting [7]) was 1%; in assay [5] (setting [8]) it was 88% (active); in assay [5] (at 50.0 µM), 75.5% (active); in assay [6] (setting [7]), -4%; in assay [6] (setting [8]) it was 90% (active); in assay [6] (at 50.0 µM), 87.8% (active).
For `Nc1nc(N)c(-c2cccc(C(F)(F)F)c2)c(Cc2cccc(C(F)(F)F)c2)n1`, the growth inhibition in assay [1] (setting [7]) is -2%; in assay [1] (setting [8]), 98% (active); in assay [1] (at 50.0 µM), 99.6% (active); in assay [2] (setting [7]), 14%; in assay [2] (setting [8]) it was 98% (active); in assay [2] (at 50.0 µM) it was 99.3% (active). In addition, the growth inhibition was -1% in assay [3] (setting [7]); 98% (active) in assay [3] (setting [8]); 99.3% (active) in assay [3] (at 50.0 µM); 24% in assay [4] (setting [7]); 91% (active) in assay [4] (setting [8]); 98.9% (active) in assay [4] (at 50.0 µM). Also, the growth inhibition is -4% in assay [5] (setting [7]); 95% (active) in assay [5] (setting [8]); 99.2% (active) in assay [5] (at 50.0 µM); 0% in assay [6] (setting [7]); 99% (active) in assay [6] (setting [8]); 99.6% (active) in assay [6] (at 50.0 µM).
`O=S(=O)(CC(Br)c1ccccc1)CC(Br)c1ccccc1` (configuration not stated): the growth inhibition is -3% in assay [1] (setting [7]); -1% in assay [1] (setting [8]); 50.2% in assay [1] (at 50.0 µM); 19% in assay [2] (setting [7]); 41% in assay [2] (setting [8]); 43% in assay [2] (at 50.0 µM). In addition, the growth inhibition in assay [3] (setting [7]) is -4%; in assay [3] (setting [8]), 0%; in assay [3] (at 50.0 µM) it was 80.9% (active); in assay [4] (setting [7]) it was -3%; in assay [4] (setting [8]), 6%; in assay [4] (at 50.0 µM), 40%. Further, the growth inhibition in assay [5] (setting [7]) is 4%; in assay [5] (setting [8]) it was 42%; in assay [5] (at 50.0 µM), 63.2%; in assay [6] (setting [7]), -3%; in assay [6] (setting [8]), 13%; in assay [6] (at 50.0 µM), 46.6%.
As for `Cc1c(N)nc(C2CC(=O)N2CC(N)C(N)=O)nc1C(=O)NC(C(=O)NC(C)C(O)C(C)C(=O)NC(C(=O)NCCc1nc(-c2nc(C(=O)NCCCNC3CCCC3)cs2)cs1)C(C)O)C(OC1OC(CO)C(O)C(O)C1OC1OC(CO)C(O)C(OC(N)=O)C1O)c1cnc[nH]1` (configuration not stated), the growth inhibition was 98% (active) in assay [1] (setting [7]); 99% (active) in assay [1] (setting [8]); 92.2% (active) in assay [1] (at 50.0 µM); 97% (active) in assay [2] (setting [7]); 99% (active) in assay [2] (setting [8]); 93.3% (active) in assay [2] (at 50.0 µM). The growth inhibition in assay [3] (setting [7]) is 96% (active); in assay [3] (setting [8]), 98% (active); in assay [3] (at 50.0 µM), 93.5% (active); in assay [4] (setting [7]), 93% (active); in assay [4] (setting [8]) it was 97% (active); in assay [4] (at 50.0 µM), 88.3% (active). In addition, the growth inhibition in assay [5] (setting [7]) was 97% (active); in assay [5] (setting [8]) it was 98% (active); in assay [5] (at 50.0 µM), 93.5% (active); in assay [6] (setting [7]) it was 98% (active); in assay [6] (setting [8]) it was 99% (active); in assay [6] (at 50.0 µM), 92% (active).
With `CCOC(=O)/C(=N/NS(=O)(=O)c1c(C)cc(C)cc1C)c1ccco1`, the growth inhibition in assay [1] (setting [7]) was -2%; in assay [1] (setting [8]), 13%; in assay [1] (at 50.0 µM), 64.6%; in assay [2] (setting [7]), -2%; in assay [2] (setting [8]), 25%; in assay [2] (at 50.0 µM), 45.5%. The growth inhibition was 2% in assay [3] (setting [7]); 41% in assay [3] (setting [8]); 50.4% in assay [3] (at 50.0 µM); 0% in assay [4] (setting [7]); -4% in assay [4] (setting [8]); 38.3% in assay [4] (at 50.0 µM). The growth inhibition was 1% in assay [5] (setting [7]); 29% in assay [5] (setting [8]); 79.8% (active) in assay [5] (at 50.0 µM); 4% in assay [6] (setting [7]); 34% in assay [6] (setting [8]); 80.7% (active) in assay [6] (at 50.0 µM).
For the molecule `CCOC(=O)/C(=C\c1ccc(Cl)cc1)C(C)=O`, the growth inhibition was 31% in assay [1] (setting [7]); 98% (active) in assay [1] (setting [8]); 93.2% (active) in assay [1] (at 50.0 µM); 49% in assay [2] (setting [7]); 99% (active) in assay [2] (setting [8]); 94.5% (active) in assay [2] (at 50.0 µM). Further, the growth inhibition in assay [3] (setting [7]) was 33%; in assay [3] (setting [8]) it was 98% (active); in assay [3] (at 50.0 µM), 93.3% (active); in assay [4] (setting [7]), 29%; in assay [4] (setting [8]), 98% (active); in assay [4] (at 50.0 µM), 92% (active). Moreover, the growth inhibition in assay [5] (setting [7]) was 79% (active); in assay [5] (setting [8]), 99% (active); in assay [5] (at 50.0 µM), 92.2% (active); in assay [6] (setting [7]) it was 79% (active); in assay [6] (setting [8]) it was 98% (active); in assay [6] (at 50.0 µM) it was 91.5% (active).
For the molecule `Oc1ccc(C2(c3ccc(O)c(Cl)c3)CC3CCC2C3)cc1Cl` (configuration not stated), the growth inhibition in assay [1] (setting [7]) was 98% (active); in assay [1] (setting [8]), 98% (active); in assay [1] (at 50.0 µM) it was 98% (active); in assay [2] (setting [7]), 99% (active); in assay [2] (setting [8]) it was 99% (active); in assay [2] (at 50.0 µM) it was 99.2% (active). Besides, the growth inhibition in assay [3] (setting [7]) was 99% (active); in assay [3] (setting [8]) it was 98% (active); in assay [3] (at 50.0 µM), 99.3% (active); in assay [4] (setting [7]), 99% (active); in assay [4] (setting [8]), 98% (active); in assay [4] (at 50.0 µM) it was 99% (active). In addition, the growth inhibition was 99% (active) in assay [5] (setting [7]); 98% (active) in assay [5] (setting [8]); 98.8% (active) in assay [5] (at 50.0 µM); 99% (active) in assay [6] (setting [7]); 97% (active) in assay [6] (setting [8]); 98.7% (active) in assay [6] (at 50.0 µM).
